About 7,900 targets were measured; listed, in parts, are those with a hit and a random draw of the rest. About 0.6% of all pairs of compound and target were hits.
Experiments:
Experiment in all cases: log2 fold change, soluble protein after heating vs DMSO (PISA); higher = thermal stabilisation; K562 cells, 10 uM, 30 min; active = over 0.2 and 3.5 SD of the protein, either way, in both replicates (recomputed)
[1] = compound: CS(=O)(=O)c1ccc(-c2cnc(N)c(C(=O)Nc3ccccc3)n2)cc1
Outline: (§1)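 Quantification of soluble protein used TMTpro 16plex LC-MS/MS, with channel sums equalised. Samples were the supernatant after 21,000xg for 90 min of pooled aliquots from K562 cells (2×10^6 cells/mL) treated with 10 μM compound for 30 min, heated for 3 min over 48°C-58°C, and extracted in PBS with 0.5% NP-40 at 4°C. Values, from duplicates, describe thermal stability against control samples on a log2 fold-change scale.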

crizotinib = compound: C[C@@H](Oc1cc(-c2cnn(C3CCNCC3)c2)cnc1N)c1c(Cl)ccc(F)c1Cl [crizotinib]
Outline: as §1

[2] = compound: C[C@@H]1COCCN1C2=NC(=NC(=C2)C3(CC3)S(=O)(=O)C)C4=C5C=CNC5=CC=C4
Outline: as §1

[3] = compound: C[C@H](C1=CC=C(C=C1)C(=O)NC2=C3C=CNC3=NC=C2)N
Outline: as §1

duvelisib = compound: C[C@H](Nc1ncnc2nc[nH]c12)c1cc2cccc(Cl)c2c(=O)n1-c1ccccc1 [duvelisib]
Outline: as §1

gandotinib = compound: Cc1cc(Nc2cc(CN3CCOCC3)c3nc(C)c(Cc4ccc(Cl)cc4F)n3n2)n[nH]1 [gandotinib]
Outline: as §1

tozasertib = compound: Cc1cc(Nc2cc(N3CCN(C)CC3)nc(Sc3ccc(NC(=O)C4CC4)cc3)n2)n[nH]1 [tozasertib]
Outline: as §1

[4] = compound: Cc1cc(SCc2sc(-c3ccc(C(F)(F)F)cc3)nc2C)ccc1OCC(=O)O
Outline: as §1

doramapimod = compound: Cc1ccc(-n2nc(C(C)(C)C)cc2NC(=O)Nc2ccc(OCCN3CCOCC3)c3ccccc23)cc1 [doramapimod]
Outline: as §1

ispinesib = compound: Cc1ccc(C(=O)N(CCCN)[C@@H](c2nc3cc(Cl)ccc3c(=O)n2Cc2ccccc2)C(C)C)cc1 [ispinesib]
Outline: as §1

Measured: log2 fold change

MICOS13 (UniProt Q5XKP0)
active: ispinesib -0.257
inactive: [1] 0.049 | crizotinib -0.164 | [2] 0.156 | [3] -0.08 | duvelisib 0.031 | gandotinib -0.216 | tozasertib -0.047 | [4] -0.055 | doramapimod -0.027

L2HGDH (UniProt Q9H9P8)
inactive: [1] 0.04 | crizotinib -0.081 | [2] 0.124 | [3] -0.025 | duvelisib 0.063 | gandotinib 0.024 | tozasertib -0.082 | [4] 0.039 | doramapimod -0.02 | ispinesib -0.083

KDM1A isoform 2 (UniProt O60341)
inactive: [1] -0.047 | crizotinib -0.036 | [2] 0.018 | [3] -0.011 | duvelisib 0.025 | gandotinib 0.014 | tozasertib 0.049 | [4] 0.061 | doramapimod -0.028 | ispinesib -0.057

ILK (UniProt Q13418)
UniProt Q13418, sequence (Q13418 whole entry, looked up): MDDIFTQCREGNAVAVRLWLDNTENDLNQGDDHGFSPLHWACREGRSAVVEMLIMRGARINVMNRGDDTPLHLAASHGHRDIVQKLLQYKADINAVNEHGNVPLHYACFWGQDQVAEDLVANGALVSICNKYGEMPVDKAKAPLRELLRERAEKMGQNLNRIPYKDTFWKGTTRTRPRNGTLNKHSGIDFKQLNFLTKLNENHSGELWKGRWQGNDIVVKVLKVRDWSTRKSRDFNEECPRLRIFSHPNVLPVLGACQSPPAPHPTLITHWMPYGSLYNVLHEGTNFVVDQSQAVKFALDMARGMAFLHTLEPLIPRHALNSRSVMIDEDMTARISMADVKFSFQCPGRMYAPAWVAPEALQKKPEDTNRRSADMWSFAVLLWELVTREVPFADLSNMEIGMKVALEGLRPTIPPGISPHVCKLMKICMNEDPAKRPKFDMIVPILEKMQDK
inactive: [1] 0.054 | crizotinib 0.038 | [2] -0.001 | [3] 0.046 | duvelisib 0.081 | gandotinib -0.039 | tozasertib -0.105 | [4] -0.046 | doramapimod -0.023 | ispinesib -0.153

IRF3 (UniProt Q14653)
inactive: [1] -0.146 | crizotinib 0.007 | [2] 0.056 | [3] -0.027 | duvelisib 0.067 | gandotinib -0.068 | tozasertib 0.039 | [4] 0.053 | doramapimod -0.038 | ispinesib 0.022

MAGEA9 (UniProt P43362)
inactive: [1] 0.005 | crizotinib 0.008 | [2] 0.082 | [3] -0.028 | duvelisib 0.12 | gandotinib -0.095 | tozasertib 0.168 | [4] -0.029 | doramapimod 0 | ispinesib -0.001

MAPK8 isoform 3 (UniProt P45983)
inactive: [1] 0.003 | crizotinib -0.08 | [2] 0.092 | [3] -0.096 | duvelisib 0.018 | gandotinib 0.254 | tozasertib -0.127 | [4] 0.096 | doramapimod -0.019 | ispinesib -0.008

MFN1 (UniProt Q8IWA4)
UniProt Q8IWA4, sequence (Q8IWA4 whole entry, looked up): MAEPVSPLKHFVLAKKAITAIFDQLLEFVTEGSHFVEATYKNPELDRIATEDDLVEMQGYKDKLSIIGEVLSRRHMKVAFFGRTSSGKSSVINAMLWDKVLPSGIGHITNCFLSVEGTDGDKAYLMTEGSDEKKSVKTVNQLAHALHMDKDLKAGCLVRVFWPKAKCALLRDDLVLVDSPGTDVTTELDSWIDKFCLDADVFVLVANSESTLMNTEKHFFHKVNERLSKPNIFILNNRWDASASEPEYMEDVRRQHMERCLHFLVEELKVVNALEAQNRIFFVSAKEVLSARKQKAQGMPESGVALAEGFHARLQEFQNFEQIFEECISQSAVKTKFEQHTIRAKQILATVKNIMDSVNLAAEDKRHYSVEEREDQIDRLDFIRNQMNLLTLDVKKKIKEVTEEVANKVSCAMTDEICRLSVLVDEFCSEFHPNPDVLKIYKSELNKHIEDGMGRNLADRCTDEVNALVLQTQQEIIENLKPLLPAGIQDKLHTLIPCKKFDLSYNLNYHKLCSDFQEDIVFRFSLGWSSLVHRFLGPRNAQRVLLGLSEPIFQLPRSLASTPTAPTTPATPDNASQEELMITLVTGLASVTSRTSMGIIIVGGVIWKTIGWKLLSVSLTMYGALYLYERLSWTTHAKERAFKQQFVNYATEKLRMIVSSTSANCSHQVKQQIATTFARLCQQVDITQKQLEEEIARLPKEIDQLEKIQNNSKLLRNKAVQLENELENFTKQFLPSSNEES
inactive: [1] 0.031 | crizotinib -0.026 | [2] 0.027 | [3] -0.063 | duvelisib 0.037 | gandotinib 0.025 | tozasertib -0.063 | [4] 0.039 | doramapimod 0.02 | ispinesib -0.207

KDM3B (UniProt Q7LBC6)
inactive: [1] 0.045 | crizotinib 0.001 | [2] 0.086 | [3] -0.044 | duvelisib 0.015 | gandotinib -0.045 | tozasertib 0.06 | [4] 0.012 | doramapimod -0.077 | ispinesib 0.015

LIMD1 (UniProt Q9UGP4)
inactive: [1] -0.03 | crizotinib 0.005 | [2] -0.007 | [3] -0.071 | duvelisib -0.032 | gandotinib 0.011 | tozasertib 0.039 | [4] 0.042 | doramapimod -0.01 | ispinesib 0.008

MGST3 (UniProt O14880)
inactive: [1] 0.058 | crizotinib 0.119 | [2] -0.013 | [3] -0.075 | duvelisib -0.002 | gandotinib -0.006 | tozasertib -0.018 | [4] -0.054 | doramapimod -0.031 | ispinesib 0.03

IMMT isoform 2 (UniProt Q16891)
inactive: [1] -0.042 | crizotinib -0.152 | [2] 0.046 | [3] -0.115 | duvelisib -0.003 | gandotinib -0.075 | tozasertib -0.019 | [4] -0.087 | doramapimod -0.034 | ispinesib -0.031

LRBA (UniProt P50851)
inactive: [1] 0.018 | crizotinib -0.054 | [2] 0.037 | [3] -0.005 | duvelisib 0.012 | gandotinib -0.094 | tozasertib -0.006 | [4] 0.011 | doramapimod 0.012 | ispinesib -0.078

LRBA, A0A494BZW2
inactive: [1] 0.013 | crizotinib -0.053 | [2] 0.114 | [3] 0.104 | duvelisib -0.057 | gandotinib 0.041 | tozasertib -0.055 | [4] -0.004 | doramapimod 0.036 | ispinesib -0.182

ILF2 (UniProt Q12905)
UniProt Q12905, sequence (Q12905 whole entry, looked up): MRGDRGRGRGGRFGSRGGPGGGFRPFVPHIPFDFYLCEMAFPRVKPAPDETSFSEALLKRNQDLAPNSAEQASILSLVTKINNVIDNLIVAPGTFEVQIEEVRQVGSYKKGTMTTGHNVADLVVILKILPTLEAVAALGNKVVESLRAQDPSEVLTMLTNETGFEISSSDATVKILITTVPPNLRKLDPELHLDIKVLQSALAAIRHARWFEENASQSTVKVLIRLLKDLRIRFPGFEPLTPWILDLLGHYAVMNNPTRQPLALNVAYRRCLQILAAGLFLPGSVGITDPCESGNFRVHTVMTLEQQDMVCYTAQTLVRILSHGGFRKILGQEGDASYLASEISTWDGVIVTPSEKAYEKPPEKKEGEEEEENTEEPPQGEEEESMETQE
inactive: [1] -0.168 | crizotinib -0.164 | [2] -0.153 | [3] 0.206 | duvelisib -0.126 | gandotinib 0.07 | tozasertib -0.024 | [4] 0.022 | doramapimod 0.063 | ispinesib 0.038

LAMP2 (UniProt P13473)
UniProt P13473, sequence (P13473 whole entry, looked up): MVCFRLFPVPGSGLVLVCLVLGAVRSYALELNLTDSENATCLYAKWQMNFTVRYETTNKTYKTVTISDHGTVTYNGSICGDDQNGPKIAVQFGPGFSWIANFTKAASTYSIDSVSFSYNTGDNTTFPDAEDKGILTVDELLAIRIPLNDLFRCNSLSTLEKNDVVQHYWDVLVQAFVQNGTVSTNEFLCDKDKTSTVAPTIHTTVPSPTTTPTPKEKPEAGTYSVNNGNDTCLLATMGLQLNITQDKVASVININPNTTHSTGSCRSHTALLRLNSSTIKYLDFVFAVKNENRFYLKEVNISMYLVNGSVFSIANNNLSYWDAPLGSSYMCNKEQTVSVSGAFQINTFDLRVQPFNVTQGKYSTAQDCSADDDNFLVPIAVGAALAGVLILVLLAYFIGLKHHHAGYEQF
inactive: [1] 0.055 | crizotinib 0.043 | [2] 0.006 | [3] -0.051 | duvelisib 0.072 | gandotinib -0.104 | tozasertib 0.015 | [4] -0.062 | doramapimod -0.039 | ispinesib -0.001

LRPPRC (UniProt P42704)
inactive: [1] 0.025 | crizotinib -0.822 | [2] 0.154 | [3] 0.065 | duvelisib 0.059 | gandotinib -0.175 | tozasertib 0.213 | [4] 0.481 | doramapimod -0.172 | ispinesib -0.416

LSS (UniProt P48449)
inactive: [1] 0.043 | [2] 0.081 | [3] 0.02 | duvelisib 0.044 | gandotinib 0.044 | tozasertib 0.103 | [4] 0.017 | doramapimod 0.024 | ispinesib 0.111
active: crizotinib 0.77

KPNA6 (UniProt O60684)
inactive: [1] -0.01 | crizotinib -0.11 | [2] -0.011 | [3] 0.138 | duvelisib 0 | gandotinib -0.028 | tozasertib 0.046 | [4] 0.07 | doramapimod 0.046 | ispinesib -0.202

MFF (UniProt Q9GZY8)
inactive: [1] -0.03 | crizotinib -0.051 | [2] -0.052 | [3] -0.023 | duvelisib 0.005 | gandotinib -0.036 | tozasertib -0.053 | [4] -0.085 | doramapimod -0.018 | ispinesib -0.088

LUZP1 (UniProt Q86V48)
inactive: [1] 0.183 | crizotinib -0.259 | [2] -0.265 | [3] 0.191 | duvelisib -0.009 | gandotinib 0.058 | tozasertib 0.196 | [4] 0.206 | doramapimod 0.017 | ispinesib -0.138

MCU (UniProt Q8NE86)
UniProt Q8NE86, sequence (Q8NE86 whole entry, looked up): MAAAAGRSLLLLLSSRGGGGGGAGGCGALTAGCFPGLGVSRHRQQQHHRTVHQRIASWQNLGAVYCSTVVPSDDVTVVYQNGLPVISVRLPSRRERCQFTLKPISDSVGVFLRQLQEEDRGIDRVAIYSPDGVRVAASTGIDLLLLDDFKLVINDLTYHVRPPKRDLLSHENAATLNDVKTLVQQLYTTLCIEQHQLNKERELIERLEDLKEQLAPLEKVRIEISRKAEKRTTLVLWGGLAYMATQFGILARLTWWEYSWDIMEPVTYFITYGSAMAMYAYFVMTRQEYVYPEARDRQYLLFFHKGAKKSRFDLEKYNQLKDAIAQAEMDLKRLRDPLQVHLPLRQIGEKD
inactive: [1] -0.013 | crizotinib -0.159 | [2] 0.015 | [3] 0.001 | duvelisib 0.061 | gandotinib -0.172 | tozasertib -0.012 | [4] 0.054 | doramapimod -0.013 | ispinesib -0.1

LMBRD2 (UniProt Q68DH5)
UniProt Q68DH5, sequence (Q68DH5 whole entry, looked up): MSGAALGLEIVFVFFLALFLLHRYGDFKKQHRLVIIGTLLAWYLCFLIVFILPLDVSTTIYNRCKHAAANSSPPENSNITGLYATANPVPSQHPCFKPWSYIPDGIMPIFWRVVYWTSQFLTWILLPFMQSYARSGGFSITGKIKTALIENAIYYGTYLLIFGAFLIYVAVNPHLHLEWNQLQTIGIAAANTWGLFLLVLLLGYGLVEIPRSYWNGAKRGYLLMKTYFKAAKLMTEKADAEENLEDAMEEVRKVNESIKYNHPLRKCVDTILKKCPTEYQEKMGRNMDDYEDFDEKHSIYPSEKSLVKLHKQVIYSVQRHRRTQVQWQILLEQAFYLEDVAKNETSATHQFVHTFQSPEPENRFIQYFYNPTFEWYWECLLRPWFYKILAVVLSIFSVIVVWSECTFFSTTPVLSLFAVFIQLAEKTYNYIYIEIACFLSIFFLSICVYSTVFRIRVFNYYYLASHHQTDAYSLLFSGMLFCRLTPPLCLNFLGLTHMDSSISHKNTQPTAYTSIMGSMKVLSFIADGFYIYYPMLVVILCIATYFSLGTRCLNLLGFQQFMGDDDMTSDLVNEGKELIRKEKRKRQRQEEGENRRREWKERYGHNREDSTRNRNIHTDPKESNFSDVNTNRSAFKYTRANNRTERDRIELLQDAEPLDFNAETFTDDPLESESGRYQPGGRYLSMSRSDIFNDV
active: ispinesib -0.328
inactive: [1] 0.034 | crizotinib -0.156 | [2] -0.042 | [3] -0.152 | duvelisib 0.001 | gandotinib -0.049 | tozasertib -0.016 | [4] -0.065 | doramapimod 0.011

KLC2 (UniProt Q9H0B6)
UniProt Q9H0B6, sequence (Q9H0B6 whole entry, looked up): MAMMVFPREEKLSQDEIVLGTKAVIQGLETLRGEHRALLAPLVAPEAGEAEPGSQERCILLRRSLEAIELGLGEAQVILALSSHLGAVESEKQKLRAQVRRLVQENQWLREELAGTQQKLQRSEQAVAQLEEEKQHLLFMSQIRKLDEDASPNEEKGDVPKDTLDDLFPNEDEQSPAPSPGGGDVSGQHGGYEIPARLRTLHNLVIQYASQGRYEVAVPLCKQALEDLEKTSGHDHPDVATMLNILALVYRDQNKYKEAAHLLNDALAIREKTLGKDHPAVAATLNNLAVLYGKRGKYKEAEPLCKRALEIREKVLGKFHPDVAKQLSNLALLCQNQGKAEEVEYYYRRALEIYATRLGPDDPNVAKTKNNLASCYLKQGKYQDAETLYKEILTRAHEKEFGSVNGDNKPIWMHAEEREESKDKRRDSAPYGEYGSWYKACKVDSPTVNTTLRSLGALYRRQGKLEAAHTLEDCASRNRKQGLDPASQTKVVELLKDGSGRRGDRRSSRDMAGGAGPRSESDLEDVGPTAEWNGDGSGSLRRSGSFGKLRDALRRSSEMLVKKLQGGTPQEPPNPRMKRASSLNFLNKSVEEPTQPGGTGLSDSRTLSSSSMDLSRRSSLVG
inactive: [1] 0.012 | crizotinib -0.131 | [2] 0.008 | [3] -0.007 | duvelisib 0.059 | gandotinib -0.079 | tozasertib -0.004 | [4] 0.047 | doramapimod -0.002 | ispinesib -0.062

KSR1 (UniProt Q8IVT5)
inactive: [1] -0.017 | crizotinib -0.287 | [2] 0.036 | [3] 0.047 | duvelisib 0.031 | gandotinib -0.067 | tozasertib -0.221 | [4] -0.017 | doramapimod 0.052 | ispinesib -0.113

KRAS isoform 2 (UniProt P01116)
inactive: [1] 0.03 | crizotinib 0.024 | [2] -0.016 | [3] 0.019 | duvelisib -0.084 | gandotinib -0.05 | tozasertib -0.079 | [4] -0.018 | doramapimod -0.019 | ispinesib -0.09

LARP4B (UniProt Q92615)
UniProt Q92615, sequence (Q92615 whole entry, looked up): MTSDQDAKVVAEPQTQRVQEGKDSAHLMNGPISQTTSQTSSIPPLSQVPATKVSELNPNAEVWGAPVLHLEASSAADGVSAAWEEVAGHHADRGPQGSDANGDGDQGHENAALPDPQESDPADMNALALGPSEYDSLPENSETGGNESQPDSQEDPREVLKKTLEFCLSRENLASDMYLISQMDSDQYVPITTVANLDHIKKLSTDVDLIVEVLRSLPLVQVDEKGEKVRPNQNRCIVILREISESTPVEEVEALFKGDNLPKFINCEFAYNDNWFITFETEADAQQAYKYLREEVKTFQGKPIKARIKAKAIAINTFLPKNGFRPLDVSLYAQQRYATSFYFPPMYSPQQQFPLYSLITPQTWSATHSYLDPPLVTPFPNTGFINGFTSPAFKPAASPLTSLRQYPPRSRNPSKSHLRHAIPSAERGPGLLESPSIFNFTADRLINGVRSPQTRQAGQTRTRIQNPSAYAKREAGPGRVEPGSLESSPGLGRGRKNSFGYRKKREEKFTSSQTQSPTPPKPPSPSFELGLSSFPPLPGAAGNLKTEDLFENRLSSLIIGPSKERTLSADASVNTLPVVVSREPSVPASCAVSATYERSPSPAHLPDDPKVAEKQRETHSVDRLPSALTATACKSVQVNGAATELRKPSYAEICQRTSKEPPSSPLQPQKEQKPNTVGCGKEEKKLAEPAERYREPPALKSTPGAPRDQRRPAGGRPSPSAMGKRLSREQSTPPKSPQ
inactive: [1] -0.066 | crizotinib -0.1 | [2] -0.121 | [3] 0.104 | duvelisib -0.029 | gandotinib -0.029 | tozasertib 0.037 | [4] 0.065 | doramapimod 0.048 | ispinesib -0.132
